Assay results as given in PubChem BioAssay (NCI).
About 79,000 compounds went through this panel and 15% of them were active in at least one assay; those are over-represented in the sample as a whole. Rule as the data show it: active = growth inhibition above about 70%; inactive = the rest.

How the values were obtained:
[1] = NCI Yeast Anticancer Drug Screen. Data for the rad50 strain (AID 155);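 also: 0% = growth of vehicle-only cultures of the same strain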; settings: S. cerevisiae rad50 strain growth inhibition; at 50.0 µM; stronger effect = higher value
Outline: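 Growth of the mutant yeast was measured after compound exposure and referenced to vehicle-treated cultures.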

[2] = NCI Yeast Anticancer Drug Screen. Data for the mec2-1 strain (AID 157); settings: S. cerevisiae mec2-1 strain, at 50.0 µM, stronger effect = higher value
Outline: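 Test agents were screened against the mec2-1 yeast strain, with defined DNA repair or cell cycle alteration. Growth was scored as inhibition against vehicle-only controls.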

[3] = NCI Yeast Anticancer Drug Screen. Data for the sgs1 mgt1 strain (AID 161);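 also: 0% = growth of cultures given vehicle only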; settings: S. cerevisiae sgs1 mgt1 strain, at 50.0 µM, stronger effect = higher value
Outline: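 Read-out: growth inhibition vs vehicle controls. Cells: mutant yeast strain deficient in DNA damage repair.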

[4] = NCI Yeast Anticancer Drug Screen. Data for the cln2 rad14 strain (AID 165);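 also: 0% = growth equal to vehicle treated cultures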; settings: S. cerevisiae cln2 rad14 strain, at 50.0 µM, stronger effect = higher value
Outline: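 Growth of compound-exposed yeast (cln2 rad14 genotype) measured and expressed as inhibition relative to vehicle.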

[5] = NCI Yeast Anticancer Drug Screen. Data for the bub3 strain (AID 167); settings: S. cerevisiae bub3 mutant strain, at 50.0 µM, stronger effect = higher value
Outline: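 Whole-cell yeast assay. The mutant strain was incubated with compounds, and growth inhibition was determined by comparison with vehicle-treated cells.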

[6] = NCI Yeast Anticancer Drug Screen. Data for the mlh1 rad18 strain (AID 175); settings: S. cerevisiae mlh1 rad18 strain growth inhibition; at 50.0 µM; stronger effect = higher value
Outline: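 In this whole-cell yeast screen, a strain with altered DNA damage repair is challenged with compound, and its growth is measured against matched vehicle-treated controls.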

Measured: growth inhibition

CCCCNC(=S)N/N=C/c1ccc(OC)cc1
inactive: [1] -10.8% | [2] 1.55% | [3] -1.3% | [4] -41% | [5] -1.85% | [6] -6.45%

CCOC(=O)NC(C#N)=C(Cl)Cl
inactive: [1] 37.5% | [2] 47% | [3] 49% | [4] 14.1% | [5] 38.5% | [6] 43.6%

NC(=O)C(N)C(N)=NCc1ccccc1 (stereo unspecified)
inactive: [1] 10% | [2] 1.35% | [3] 4.15% | [4] -7.25% | [5] -2.3% | [6] 13.5%

N/N=C1\C(=O)N(Cc2ccccc2)C(=O)C1C(=O)NCc1ccccc1 (stereo unspecified)
inactive: [1] 7.5% | [2] 13.8% | [3] 3.4% | [4] -36.8% | [5] 19.4% | [6] 3.5%

NC(=O)c1csc(N)n1
inactive: [1] 4.4% | [2] 3.95% | [3] 0% | [4] 3.55% | [5] 9.3% | [6] -7.7%

CC(=O)OCCOCNC(=S)N/N=C/c1cc([N+](=O)[O-])ccc1O
inactive: [1] 25.9% | [2] -2.75% | [3] 15.6% | [4] 42% | [5] 10.7% | [6] -0.05%

CC(C)c1ccc(C(C)C)c(Cl)c1
inactive: [1] 43.7% | [2] 13.9% | [3] 16.4% | [4] 7.95% | [5] -12.6% | [6] 12.5%

N#Cc1nc(CC(=O)c2ccccc2Cl)c(CC(=O)c2ccccc2Cl)nc1C#N
inactive: [1] 22.4% | [2] 20.1% | [3] 5.6% | [4] 25.4% | [5] 13.4% | [6] 19.4%

NC(=O)NC(=O)c1ccco1
inactive: [1] 52.7% | [2] -1.55% | [3] 28.9% | [4] 17.1% | [5] -1.3% | [6] 16%

Cc1cccc(/C=N/NC(=S)NCCc2ccccn2)n1
inactive: [1] -17.4% | [2] -33.8% | [3] 14.2% | [4] 0.8% | [5] 9.55% | [6] -2.85%

c1ccc2c(c1)[nH]c1ccncc12
inactive: [1] -0.85% | [2] 0.1% | [3] -1.6% | [4] -40% | [5] -9.7% | [6] 3.7%

COc1ccc(C(=O)C(C(=O)CCC(=O)Nc2cccc(Cl)c2)c2ccc(OC)cc2)cc1 (stereo unspecified)
inactive: [1] -25.1% | [2] -9.4% | [3] -20.2% | [4] -4.9% | [5] 0.5% | [6] -0.15%

COc1cc(/C=C2\C=Nc3ccccc32)ccc1O
inactive: [1] 27.8% | [2] 23.9% | [3] 38% | [4] 20.3% | [5] 40.3% | [6] 35.7%

CCOC(=O)CC(c1ccc2c(c1)OCO2)c1cc(OC)c(OC)c(OC)c1 (stereo unspecified)
inactive: [1] -7.65% | [2] 24.9% | [3] -3% | [4] 0.45% | [5] 29.1% | [6] 3.2%

COC(=O)C(C(=O)C(=O)Nc1cccc([N+](=O)[O-])c1)c1nc2ccc([N+](=O)[O-])cc2[nH]c1=O (stereo unspecified)
inactive: [1] 37.6% | [2] 17.6% | [3] -10.2% | [4] -37.8% | [5] 9.2% | [6] 46.5%

COc1ccc(C(=O)c2ccccc2)c(O)c1
inactive: [1] 13.1% | [2] 1.8% | [3] -10.6% | [4] 4.95% | [5] 0.55% | [6] 6.9%

Cc1cccc(C)c1OC(=O)Nc1ccccc1
inactive: [1] 3.75% | [2] -18.6% | [3] 4.3% | [4] -46.5% | [5] 9.7% | [6] -8.95%

O=C(CCl)OCCCc1ccccc1
inactive: [1] -10.6% | [2] 44.2% | [3] 49.6% | [4] -6.3% | [5] 17% | [6] 36%

N#C/C(=N\N=C(/C#N)c1ccc(Cl)cc1)c1ccc(Cl)cc1
inactive: [1] -5.8% | [2] -1.85% | [3] -5.5% | [4] -6.4% | [5] -4.25% | [6] -5.15%

O=C(O)COc1cc(Cl)cc(F)c1Cl
inactive: [1] -23.6% | [2] 4.1% | [3] -9.4% | [4] -33.2% | [5] -7.85% | [6] -2.55%

CC(C)(C)NC(=O)Oc1ccc(-c2ccccc2)cc1
inactive: [1] 4.75% | [2] 26.6% | [3] 33% | [4] -4.45% | [5] 18.2% | [6] 32.9%

COc1ccc(C23OC2Oc2cc(OC4CCCCO4)ccc2C3=O)cc1 (stereo unspecified)
inactive: [1] 10.1% | [2] -8.45% | [3] -6.25% | [4] -6.4% | [5] 0.35% | [6] 2.55%

O=C1C2C3C=CC(CC3)C2C(=O)C2C3C=CC(C3)C12 (stereo unspecified)
inactive: [1] 1.15% | [2] 24.1% | [3] 26.9% | [4] -14.8% | [5] -1.45% | [6] 32.3%

COc1ccc(C=O)c(NC(=O)C(C)(C)C)c1
inactive: [1] 37.4% | [2] 23.9% | [3] 9.8% | [4] 1.7% | [5] 23.2% | [6] -13.7%

COC(=O)c1ccccc1N=CCC(C)CCCC(C)(C)O (stereo unspecified)
inactive: [1] -10.4% | [2] 4.4% | [3] 26.4% | [4] -8.4% | [5] 0.1% | [6] -5.05%

CC1CCC2C(C)C3C(CC4C5CC=C6CC(O)CCC6(C)C5CCC43C=O)N2C1 (stereo unspecified)
inactive: [1] 30.3% | [2] 19.9% | [3] 24.9% | [4] 16.6% | [5] 3.9% | [6] 19.4%

Cc1cc2c(c(C(C)(C)C)c1)OC(=O)/C2=C1/C(=O)Oc2c1cc(C)cc2C(C)(C)C
inactive: [1] 8.3% | [2] -8% | [3] -9.25% | [4] 0.85% | [5] 2.3% | [6] -12.8%

CC(=O)C(N)C(C)C (stereo unspecified)
inactive: [1] 5.4% | [2] -3.7% | [3] 19.2% | [4] 7.9% | [5] 1.65% | [6] 7.95%

O=C1c2ccccc2C(O)N1CCc1c[nH]c2ccccc12 (stereo unspecified)
inactive: [1] 12.4% | [2] -24.1% | [3] -12.1% | [4] 8.2% | [5] 1.3% | [6] -10.9%

CC(=O)OC1CCCN(C)C1 (stereo unspecified)
inactive: [1] -3.2% | [2] 5.5% | [3] 4.6% | [4] -7.9% | [5] 8.75% | [6] -7.8%

N#CCCC(CCC#N)(CCC(CCC#N)(CCC#N)[N+](=O)[O-])[N+](=O)[O-]
inactive: [1] -4.05% | [2] 11% | [3] 10.8% | [4] -11.6% | [5] 8.8% | [6] 6.3%

COc1cccc(OC)c1NC(=O)NCCCl
inactive: [1] -8.3% | [2] 14.6% | [3] 2.25% | [4] 50.8% | [5] 0.15% | [6] 14.4%

CCN(CC)CCN(C)C(O)(C(=O)c1ccccc1)C1CCCC1 (stereo unspecified)
inactive: [1] 8.9% | [2] 15.2% | [3] 2.3% | [4] -4.35% | [5] 0.45% | [6] 32%

Oc1ccc2ccccc2c1
inactive: [1] -10.3% | [2] -27.8% | [3] -14.8% | [4] -21.4% | [5] -16.4% | [6] 20.9%

NC1=Nc2ncccc2C(=O)NN1
inactive: [1] -17.4% | [2] 19.5% | [3] 8.1% | [4] 17.8% | [5] 12.7% | [6] 24.8%

N#CCc1ccc(-c2ccccc2)cc1
inactive: [1] -2.75% | [2] 20.9% | [3] 3.3% | [4] -31.9% | [5] -19.6% | [6] 6.25%

CCOC(=O)CCc1nc2ccccc2[nH]1
inactive: [1] 0.6% | [2] -0.6% | [3] -0.3% | [4] 3.7% | [5] 0.5% | [6] -4.25%

O=C(NCCCl)Nc1[nH]c(=O)ncc1Br
inactive: [1] -13.2% | [2] -12.7% | [3] -10.8% | [4] -44.4% | [5] -6.85% | [6] -12.3%

Cc1nc2ccccc2c(=O)n1NC(=S)Nc1cccc(Cl)c1
inactive: [1] 7.35% | [2] -35.3% | [3] 28.1% | [4] -12.8% | [5] -8.2% | [6] -26.8%

CC(=O)/C(=C/n1ccc(=O)[nH]c1=S)C(=O)Nc1ccccc1
inactive: [1] -23.1% | [2] -20.5% | [3] -18.6% | [4] 11.2% | [5] -12.7% | [6] -22.1%

COc1ccc(CC2=c3cc(OC)c(OC)cc3=CCN2)cc1OC
inactive: [1] 12.1% | [2] 4.5% | [3] 9.7% | [4] 12.2% | [5] -2.85% | [6] -5.75%
